The sample as a whole holds a higher share of hits than the screen did.
TbREL1 primary – TbREL1 RNA ligase inhibitors, primary screen, biochemical, FRET fluorescence | inhibition, % at 9.66 µM | RNA-editing ligase 1, mitochondrial (Trypanosoma brucei brucei), P86926 | TbREL1 RNA ligation | AID 1117264, 2014 | hit rate 0.49% among 89,000;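 active = inhibition above the mean inhibition across all screened compounds plus 3 SD, cut at about 11% in these data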;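 also: 0% = plate median of test wells and 100% = NSC42067 control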
Target sequence (P86926 whole entry, looked up): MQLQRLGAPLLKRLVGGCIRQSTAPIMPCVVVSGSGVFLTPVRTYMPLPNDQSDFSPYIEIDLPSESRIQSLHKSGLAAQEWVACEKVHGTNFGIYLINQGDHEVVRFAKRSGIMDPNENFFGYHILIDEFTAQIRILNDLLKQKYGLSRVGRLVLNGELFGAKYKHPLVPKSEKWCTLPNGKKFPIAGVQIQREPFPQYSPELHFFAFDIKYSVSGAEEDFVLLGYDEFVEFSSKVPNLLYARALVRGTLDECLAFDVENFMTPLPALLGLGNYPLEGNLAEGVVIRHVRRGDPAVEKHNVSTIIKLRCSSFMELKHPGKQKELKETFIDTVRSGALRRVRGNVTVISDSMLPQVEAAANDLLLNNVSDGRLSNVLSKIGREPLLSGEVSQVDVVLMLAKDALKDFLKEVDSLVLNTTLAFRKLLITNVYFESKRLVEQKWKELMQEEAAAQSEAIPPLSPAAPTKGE
TbREL1 confirm – TbREL1 RNA ligase inhibitors, confirmation, biochemical, FRET fluorescence, triplicate. hit rate 37% among 390. shares compounds with TbREL1 primary. AID 1117282, 2014. inhibition, % at 9.66 µM. TbREL1 RNA ligation;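 active = mean inhibition across replicates above a set limit taken from the earlier primary screen, cut at about 11% in these data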;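 also: 0% = REL1 with substrate and DMSO and 100% = REL1 plus control inhibitor NSC42067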
Active calls of the source: *.

SMILES | TbREL1 primary | others
O=C(COC(=O)C1=COCCO1)Nc1ccc(Br)cc1Br | 0
CN1CCC(N[C@@H](Cc2ccccc2)C(=O)NCC(c2ccccc2)c2ccccc2)(C(=O)NC2CCCCC2)CC1 | 13* | TbREL1 confirm=14*
O=c1[nH]c2ccc(NC(=S)Nc3ccc(F)cc3)cc2[nH]1 | 2
Cc1ccc(NC(=S)NNC(=O)CSc2nc3ccccc3c(=O)n2-c2ccc(Cl)cc2)cc1 | -5
O=C(c1ccc(-c2ccc([N+](=O)[O-])cc2)o1)N1CCCCCCC1 | -2
c1ccc(SCc2cn3cccnc3n2)nc1 | 1
O=C(CSc1nnc(-c2ccccn2)n1-c1ccc(Cl)cc1)Nc1cccc2ccccc12 | -2
COC(=O)C1=C(C)N(C)C(=NCc2ccccc2)NC1c1ccccc1C(F)(F)F (centres undefined) | 9
CC(C)N1CCc2c(sc(NC(=O)C(F)(F)F)c2-c2nc3ccccc3s2)C1 | 2
CCC(=O)N1CCc2cc(Br)c(S(=O)(=O)N3CCC(C(=O)NC(C)(C)C)CC3)cc21 | -1
CC(=O)NC(c1cccs1)c1cc(F)c2cccnc2c1O (centres undefined) | 0
Cc1ccc(NC(=O)OCCN2CCN(Cc3ccccc3)CCC2=O)cc1C | 12* | TbREL1 confirm=0
CCC(=O)NC(c1cccs1)c1cc([N+](=O)[O-])c2cccnc2c1OC (centres undefined) | 33* | TbREL1 confirm=9
COC(=O)C1=C(C)N(Cc2ccccc2)C(=S)N[C@H]1c1cccc(C(F)(F)F)c1 | -6
CCC(=O)c1ccccc1OCCCN1CCC(Cc2ccccc2)CC1 | 11* | TbREL1 confirm=11*
C=CCOc1cccn2c(N(C=O)Cc3ccc(OC)cc3)c(CC)nc12 | -4
CC1(C)CC(NC(=O)c2ccc(-c3ccc([N+](=O)[O-])cc3)o2)CC(C)(C)N1 | 12* | TbREL1 confirm=4
Fc1ccccc1OCCCN1CCOCC1 | 11
Cc1ccc(-c2c[n+](Cc3ccc(Cl)c(Cl)c3)c3n2CCC3)cc1 | 13* | TbREL1 confirm=8
C=C1[C@@H]2CC[C@H]3[C@]4(C)[C@@H](O)CC[C@@](C)(C(=O)OC)[C@H]4C[C@H](O)[C@]3(C2)[C@H]1O | 1
O=C(Nc1ccc(C(=O)NN2C(=O)c3ccccc3C2=O)cc1)c1ccccc1 | 0
N#Cc1c(SCC(=O)Nc2nccs2)sc2c(O)cc(=O)[nH]c12 | 38* | TbREL1 confirm=23*
Oc1ccc(-c2nn[nH]n2)c2cccnc12 | 16* | TbREL1 confirm=0
CN1CCCN(C(=O)CSc2nnc(-c3cccnc3)n2C2CCCCC2)CC1 | 2
O=C(/C=C/c1cn(-c2ccccc2)nc1-c1cccnc1)NCCN1CCOCC1 | 2
SMILES | TbREL1 primary | others
Cn1c(=O)cc(OCC(=O)N2CCN(c3ccccc3Cl)CC2)c2ccccc21 | -1
CCC(=O)c1ccc(OC(=O)c2cnccn2)cc1 | 17* | TbREL1 confirm=3
COCCN(C(=O)/C=C/c1ccccc1)c1nnc(-c2cccnc2)s1 | 12* | TbREL1 confirm=-3
COC(=O)c1ccc2nc(-c3ccc(C)cc3)c(Cc3cccc(F)c3)n2c1 | 7
O=C(N/N=C/c1cccc(OC(=O)c2cccc(Br)c2)c1)c1cccnc1 | 1
Cc1ccc(S(=O)(=O)N2CCN=C2SCc2ccc(Cl)c(Cl)c2)cc1 | 6
COc1ccc(S(=O)(=O)Nc2cccc3c2O[C@H](CN(C)S(=O)(=O)c2ccccc2)[C@@H](C)CN([C@H](C)CO)C3=O)cc1 | -1
CCOc1ccc2nc(N(CCCN(C)C)C(=O)c3ccc(S(=O)(=O)N4CCCC4)cc3)sc2c1 | 1
CC(=O)c1ccc2c(c1)C1C=CCC1C(c1ccc(S(=O)(=O)N3CCOCC3)cc1)N2 (centres undefined) | -2
COC(=O)C1=C(C)N(Cc2ccccc2C(F)(F)F)C(=NCc2ccccc2)NC1c1cccc(F)c1 (centres undefined) | 15* | TbREL1 confirm=20*
O=C(NCc1cc(C(F)(F)F)ccc1Cl)c1cccc2c1C(=O)c1ccc(N3CCOCC3)cc1S2(=O)=O | 0
O=C(CNc1ccc2ccccc2c1)N/N=C/c1ccccn1 | -7
C/C(=N/NC(=O)CSc1nnc(SCc2ccc(C)cc2)s1)c1cccc(O)c1 | 4
O=C(O)c1cc(Sc2ccc(Br)cc2)nc2ccccc12 | 0
CC(C)(N[C@@H](Cc1c[nH]c2ccccc12)C(=O)NCCCc1ccccc1)C(=O)NCc1ccccc1 | -7
CN(C(=O)c1ccccc1C(=O)OCC(=O)c1ccc(F)c(F)c1)C1CCCCC1 | 12* | TbREL1 confirm=2
COc1ccc(C(=O)NCCNC(=O)c2cnccn2)cc1 | -1
Nc1ccc2c(S(=O)(=O)O)cccc2c1S(=O)(=O)O | 11
COc1cc2ccc(=O)oc2c(O[C@@H]2O[C@H](CO)[C@@H](O)[C@H](O)[C@H]2O)c1O | -5
O=C(c1ccc(Br)o1)N1CCN(Cc2ccc3c(c2)OCO3)CC1 | 27*
N#C/C(=C/c1ccccc1)C(=O)NCc1ccccc1 | 2
Cc1cc(=O)c(C(=O)Nc2cccc(N3CCCC3=O)c2)nn1-c1ccccc1F | 0
Cc1ccc(-c2cc(C(=O)NN=Cc3cccc(OCc4ccccc4)c3)[nH]n2)cc1C | 10
Cc1occc1-c1nnc(SCC(=O)NCc2ccc(Cl)cc2)n1-c1ccccc1 | -3
COc1ccc(-c2cc(NC(=O)Cc3c[nH]c4ccccc34)ccc2Nc2cccnc2)c(OC)c1 | 0
SMILES | TbREL1 primary | others
Cc1ccc(-c2cc(C(=O)N=Nc3c(O)[nH]c4ccccc34)[nH]n2)cc1C | 7
Cc1sc2nc(COC(=O)CNC(=O)c3ccc(F)cc3Cl)[nH]c(=O)c2c1C | 6
CCOc1ccc(C(=O)N2CCn3c2nc2ccccc23)cc1 | 0
CCOC(=O)CNC(=O)C1(/C=C/c2ccccc2)CC(=O)N1c1ccc(C)cc1 (centres undefined) | -3
O=C(N/N=C/c1ccc(OC(=O)c2cccc(Br)c2)cc1)c1cccnc1 | 0
O=C(Nc1ccc(F)cc1)OCCN1CCN(Cc2ccccc2)CCC1=O | -3
COc1ccccc1CCC(=O)OCC(=O)NC1CC1 | 34* | TbREL1 confirm=5
O=S(=O)(c1cc2ccccc2s1)n1c(CN2CCOCC2)nc2ccccc21 | 0
COc1cc(C(=O)NNC(=O)c2ccc(NC(C)=O)cc2)cc(OC)c1OC | 1
C=CCn1c(CNC(=O)c2ccccc2F)nnc1SCC(=O)NC(C)c1ccccc1 (centres undefined) | 12* | TbREL1 confirm=5
Cc1ccccc1CS(=O)(=O)Cc1ccc(C(=O)Nc2ccccc2C)o1 | -1
O=C(NC1CCCCN(Cc2ccc(Cl)cc2)C1=O)C(c1ccccc1)c1ccccc1 (centres undefined) | -2
Nc1scn[n+]1Cc1cccc2cccnc12 | 2

High-throughput results deposited in PubChem BioAssay by The Scripps Research Institute Molecular Screening Center.
